HTT-AS promoter – Primary qHTS for Identification of Small Molecule Activators of Huntingtin-Antisense Promoter Activity. hit rate 0.24% among 48,000. HEK293 HTT-AS promoter firefly luciferase reporter, 24 h; response scale: percent change from vehicle, -100% = no light. AID 1508624, 2021. Potency, µM (titrated, usually from 57.5 µM), usual class: activators; further: nearly all actives have a fitted effect of over 55% in size
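HEK293 Fluc reporter, 2,500 cells/well, 24 h pre-culture; cpds up to 57.5 uM final, 24 h 37 degrees C; Dual-Glo, 10 min RT; normalized vehicle = 0%, zero RLU = -100%.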
OvCa metastasis – Primary qHTS assay for Inhibitors of ovarian cancer metastasis using an organotypic tumor microenvironment (TME) model | SKOV3ip1-GFP adhesion/invasion on 3D omental model, fluorescence | Potency, µM (series often up to 45.8 µM), most hits filed as inhibitors | hit rate 0.1% among 46,000; further: nearly all actives have a fitted effect of over 65% in size
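A 3D layer of primary human omental fibroblasts, mesothelial cells, fibronectin and collagen I, grown 48 hr, received SKOV3ip1-GFP cells in serum-free medium plus compounds at 0.36-46 umol/L. After 2 hr RT and 16 hr 37 C, fixed adherent GFP cells were counted; normalized to DMSO and tomatine.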
HTT prom inh – Primary qHTS for Identification of Small Molecule Inhibitors of Huntingtin Promoter Activity. AID 1508623, 2021. HEK293 HTT promoter firefly luciferase reporter, 24 h. hit rate 0.93% among 48,000. Potency, µM (highest dose often 57.5 µM), usual class: inhibitors; further: nearly all actives have a fitted effect of over 50% in size
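Firefly luciferase readout (Dual-Glo, 10 min RT) after 24 h, 37 °C compound exposure (final up to 57.5 uM) of HEK293 reporter cells cultured 24 h beforehand; PTC124 at 50 uM final as control inhibitor; activity scaled vehicle 0%, zero RLU -100%.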
PTAP-TSG101 blk – qHTS Validation Assay for Inhibitors of HIV-1 Budding by Blocking the Interaction of PTAP/TSG101: Sytravon Library Screen. Tumor susceptibility gene 101 protein (Homo sapiens), Q99816. Fluorescence polarization, FITC-PTAP peptide/Tsg101, 20 min. Potency, µM (doses to about 115 µM), most hits filed as inhibitors. 44,000 tested, under 10 active
Target sequence (Q99816 whole entry, looked up): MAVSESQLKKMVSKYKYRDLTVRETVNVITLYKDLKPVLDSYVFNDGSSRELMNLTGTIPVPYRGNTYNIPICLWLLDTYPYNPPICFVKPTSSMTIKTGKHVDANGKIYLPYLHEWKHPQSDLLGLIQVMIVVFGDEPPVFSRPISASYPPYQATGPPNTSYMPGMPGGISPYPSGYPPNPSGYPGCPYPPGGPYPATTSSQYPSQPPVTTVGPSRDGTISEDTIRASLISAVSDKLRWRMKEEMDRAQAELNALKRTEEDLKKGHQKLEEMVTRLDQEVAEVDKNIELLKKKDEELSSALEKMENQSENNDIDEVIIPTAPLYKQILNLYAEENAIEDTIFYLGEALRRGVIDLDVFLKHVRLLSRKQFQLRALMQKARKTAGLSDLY
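The Tsg101 binding domain, at 10 uM final, is mixed with compound and a FITC peptide bearing the PTAP motif (50 nM final). After 20 min at r.t., polarization is measured; actives defined by CRC class, efficacy cut-off 60% inhibition.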
NTMT1 inh – Primary qHTS for Inhibitors of N-terminal methyltransferase 1 (NTMT1): MTaseGlo Assay; N-terminal Xaa-Pro-Lys N-methyltransferase 1 (Homo sapiens), Q9BV86; NTMT1 MTase-Glo SAH luminescence, purified enzyme; Potency, µM (titrated, usually from 114 µM), hits mostly inhibitors; hit rate 2.5% among 59,000; further: nearly all actives have a fitted effect of over 65% in size
Target sequence (Q9BV86 whole entry, looked up): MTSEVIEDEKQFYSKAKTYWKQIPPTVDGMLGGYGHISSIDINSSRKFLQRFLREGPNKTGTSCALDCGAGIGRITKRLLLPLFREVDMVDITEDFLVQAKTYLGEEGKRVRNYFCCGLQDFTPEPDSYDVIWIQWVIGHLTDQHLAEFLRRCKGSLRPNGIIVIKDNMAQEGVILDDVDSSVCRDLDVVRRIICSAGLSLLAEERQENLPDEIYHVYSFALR
GALK inh – qHTS Assay for Inhibitors of Human Galactokinase (GALK): NCGC Sytravon Library Screen | 44,000 tested, under 10 active | P51570 | AID 1347072, 2019 | Potency, µM (series often up to 57.5 µM), hits mostly inhibitors | recombinant GALK, Kinase-Glo ATP luminescence, 1 h
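Luminescent ATP-depletion readout (Kinase-Glo Plus, 10 min) after 1 h RT reaction of 5 nM GALK, 35 uM ATP, 100 uM galactose, pH 8.0 HEPES buffer. Decreased kinase activity scored as inhibition.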
Large screens that a line does not name were inactive; ! = not active in a repeat. Only some compounds are listed: those with a hit (about 2.5% of all), similar ones and a draw of the others. The call rests on the fitted dose curve; in most records, active means well fitted curve in the direction sought with a large enough effect; inconclusive means small, poorly fitted or top-dose-only effect, or another doubt; inactive means no such curve, though single readings can be large; an effect the other way counts as inactive or inconclusive.

O=C(Nc1ccc(Cl)c(Cl)c1)N1CCC(c2ccccc2)C1 (configuration not stated)	HTT-AS promoter inconclusive
CCC(C)S(=O)(=O)c1oc(-c2ccc(F)cc2)nc1S(=O)(=O)c1ccc(F)cc1 (configuration not stated)	OvCa metastasis 3.5µM, HTT prom inh inconclusive
CCC(C)C(=O)OC1CC(O)C23C4OCC5(C(O)CC2C1(C)C(O)O4)C3C(=O)CC1(C)C(c2ccoc2)CC2OC215 (configuration not stated)	none (no result: HTT-AS promoter, OvCa metastasis, HTT prom inh, PTAP-TSG101 blk, GALK inh)
Oc1cccc(Nc2cc(-c3ccccc3)ncn2)c1	HTT-AS promoter inconclusive, NTMT1 inh 39.8µM
COc1cc(N2CCC(N3CCN(C)CC3)CC2)ccc1Nc1ncc(Cl)c(Nc2ccccc2P(C)(C)=O)n1	none (no result: HTT-AS promoter, OvCa metastasis, HTT prom inh, PTAP-TSG101 blk, GALK inh)
Cc1ccc(C)c(NC(=O)N2CCN(C)c3ncccc32)c1	HTT prom inh inconclusive
COC(=O)C(NC(=O)CCc1c(C)nc2cc(-c3cccc(F)c3)nn2c1C)C(C)C (configuration not stated)	HTT prom inh 11µM
COc1ccc(OC)c(NC(=O)CSc2c3c(nc4ccccc24)CCCC3)c1	OvCa metastasis inconclusive, HTT prom inh inconclusive
CC1(C)OB(c2ccc(O)c3ncc(N4CCNCC4)cc23)OC1(C)C	NTMT1 inh 79.4µM (no result: HTT-AS promoter, OvCa metastasis, HTT prom inh, PTAP-TSG101 blk, GALK inh)
COc1cccc(NC(=O)CSc2c3c(nc4ccccc24)CCCC3)c1	OvCa metastasis 11µM
CC1=C(C(=O)c2ccccc2)C(c2ccccc2Cl)N=C(Nc2nc3ccccc3o2)N1 (configuration not stated)	none (no result: HTT-AS promoter, OvCa metastasis, HTT prom inh, PTAP-TSG101 blk, GALK inh)
Cc1cc(N2CCC(C)CC2)nc2ccc(NC(=O)/C=C/c3cccc(Cl)c3)cc12	none
Cc1ccc(/C=C/C(=O)Nc2ccc3nc(N4CCC(C)CC4)cc(C)c3c2)cc1	NTMT1 inh 89.1µM
O=C(NCc1cccc(Cl)c1)C1CCCN(c2nn3cc(-c4ccc(F)cc4)nc3s2)C1 (configuration not stated)	HTT prom inh 2.51µM
O=C(Nc1cccc(Cl)c1)C1CCCN(c2nn3cc(-c4ccc(F)cc4)nc3s2)C1 (configuration not stated)	HTT prom inh 3.98µM
COc1ccc(C2N=C(Nc3nc4ccccc4o3)NC3=C2C(=O)CCC3)cc1 (configuration not stated)	none (no result: HTT-AS promoter, OvCa metastasis, HTT prom inh, PTAP-TSG101 blk, GALK inh)
CCOC(=O)c1[nH]c2c(c1C)CCC(c1ccco1)C2 (configuration not stated)	none (no result: HTT-AS promoter, OvCa metastasis, HTT prom inh, PTAP-TSG101 blk, GALK inh)
COc1ccc(C2Nc3ccccc3C(=O)N2Cc2ccncc2)cc1COc1c(C)cc(NC(C)=O)cc1C (configuration not stated)	none (no result: HTT-AS promoter, OvCa metastasis, HTT prom inh, PTAP-TSG101 blk, GALK inh)
CC(C)N(Cc1ccccc1)C(=O)c1cc2ccc3cccnc3c2[nH]1	HTT prom inh inconclusive
Cn1c(=O)nc2n(-c3ccc(Cl)c(Cl)c3)c3cc(Cl)ccc3cc-2c1=O	NTMT1 inh inconclusive
CC(C)N(CCC(=O)c1ccc2ccccc2c1)Cc1ccccc1	NTMT1 inh 50.1µM (no result: HTT-AS promoter, OvCa metastasis, HTT prom inh, PTAP-TSG101 blk, GALK inh)
COc1cccc(CNc2ccc(S(=O)(=O)Nc3cccc(-c4ccccc4)c3)cc2)c1O	none (no result: HTT-AS promoter, OvCa metastasis, HTT prom inh, PTAP-TSG101 blk, GALK inh)
CCOc1ccc(/C=C2\SC(=O)N(CCN)C2=O)cc1	none (no result: HTT-AS promoter, OvCa metastasis, HTT prom inh, PTAP-TSG101 blk, GALK inh)
O=C(c1ccc(F)cc1)N1c2nc(-c3ccco3)nn2C2(CCCCC2)[C@@H]2CCCC[C@@H]21	none
COC1CC/C=C(\C)C(=O)Nc2cc(O)cc(c2)CC(C)CC(OC)C(O)C(C)/C=C(\C)C1OC(N)=O (configuration not stated)	none (no result: HTT-AS promoter, OvCa metastasis, HTT prom inh, PTAP-TSG101 blk, GALK inh)
COC(=O)C(NC(=O)CCc1c(C)nc2c(c(C)nn2-c2ccccc2)c1C)C(C)C (configuration not stated)	NTMT1 inh inconclusive
COc1ccc(C2C=C(c3ccc(Cl)cc3)Nc3nc(-c4ccc(Cl)cc4)nn32)cc1 (configuration not stated)	HTT prom inh 25µM
Cc1cc(C)c(NC(=O)Cn2c(=O)oc3cc(S(=O)(=O)N4CCCCCC4)ccc32)c(C)c1	HTT prom inh 10µM
Cc1[nH]c2ccc(C(=O)NCCc3ccccc3Cl)cc2c1C	HTT-AS promoter inconclusive, NTMT1 inh 89µM
C[C@H]1[C@H](C)C[C@@H](C(=O)O)C2CC[C@]3(C)C(=CC[C@@H]4[C@@]5(C)CC[C@H](O)C(C)(C)[C@@H]5CC[C@]43C)[C@@H]21 (some centres not stated)	none (no result: HTT-AS promoter, OvCa metastasis, HTT prom inh, PTAP-TSG101 blk, GALK inh)
Oc1cccc(-c2nc(N3CCOCC3)c3sccc3n2)c1	NTMT1 inh 39.8µM (no result: HTT-AS promoter, OvCa metastasis, HTT prom inh, PTAP-TSG101 blk, GALK inh)
O=C(Nc1ccc([S+](=O)([O-])Nc2nccs2)cc1)c1ncn[nH]1	none (no result: HTT-AS promoter, OvCa metastasis, HTT prom inh, PTAP-TSG101 blk, GALK inh)
CCOc1ccccc1NC(=O)N1CCN(C)c2ncccc21	NTMT1 inh 89µM
O=C(CCc1ccccc1Br)NCCc1nc2ccccc2[nH]1	none (no result: HTT-AS promoter, OvCa metastasis, HTT prom inh, PTAP-TSG101 blk, GALK inh)
O=S(=O)(Nc1ccccc1)c1ccc(NCc2cccc(Cl)c2O)cc1	none (no result: HTT-AS promoter, OvCa metastasis, HTT prom inh, PTAP-TSG101 blk, GALK inh)
CCN(CCCNC(=O)c1cc2c(=O)[nH]c3ccc(C)cc3c2s1)Cc1ccccc1	OvCa metastasis inconclusive, NTMT1 inh 50µM
Cc1nc2cc(-c3cccc(F)c3)nn2c(C)c1CCC(=O)NC1CCCCC1	HTT prom inh 1.3µM
Cc1ccc(NC(=O)Nc2ccc3nc(N4CCN(C)CC4)cc(C)c3c2)cc1C	OvCa metastasis inconclusive, NTMT1 inh 89.1µM
Cc1cccc(N2CCN(C(=O)C3CCCN(S(=O)(=O)c4ccc5c(c4)oc(=O)n5C)C3)CC2)c1C (configuration not stated)	HTT prom inh 5µM
COC(=O)c1cccc(NC(=O)c2nsc3ccccc23)c1	HTT-AS promoter inconclusive, OvCa metastasis inconclusive, NTMT1 inh 45µM
COCCNC(=O)c1ccc2nc(CCc3ccccc3)oc2c1	HTT-AS promoter inconclusive, NTMT1 inh 89µM
CCC(O)(c1nnc(NCc2ccc3c(-c4ccc(F)cc4)cc(=O)oc3c2)o1)C(F)(F)F (configuration not stated)	none (no result: HTT-AS promoter, OvCa metastasis, HTT prom inh, PTAP-TSG101 blk, GALK inh)
CCCc1ccc(S(=O)(=O)N2CCC(c3nnc(-c4cccc(C)c4)o3)CC2)cc1	HTT prom inh inconclusive, NTMT1 inh 79µM
